# Measured values from PubChem BioAssay AID1794835 (Parasite Biology Lab, Institute for Biomedicine and …, 2023).
# About 45 (2%) of roughly 2,500 compounds were called active. This is one part of a sample in which actives are shown more often than they occur. Rule as the data show it: active = inhibition mostly above about 45% (no sharp cut-off); inactive = mostly below about 37%.
# Test: anti-Giardia activity of synthetic compounds – Compounds Australia Scaffold Library subset, 24/48 h, primary screen (AID 1794835);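 as to inhibition: 0% = parasite counts in DMSO vehicle wells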
# Settings: Giardia lamblia BRIS/91/HEPU/1279 trophozoite counts, imaging, at 10 µM
# [1] = measured here: growth inhibition at 24 h, stronger effect = higher value
smiles,measurement,setting,value
CC(=O)Nc1ccc([N+](=O)[O-])c2nonc12,inhibition,stronger effect = higher value,63.4% (active)
same,inhibition,[1],45%
CCc1ccc(NC(=O)[C@@H]2c3cc(OC)c(OC)cc3C(=O)N3CCCC[C@@H]23)cc1,inhibition,stronger effect = higher value,28.1% (inactive)
Cc1nn(C)c(C)c1CC(=O)N1CCC(N2CCCC2)C1 (stereo unspecified),inhibition,,inactive
CSc1ccc(C2NCc3ccccc3-n3cccc32)cc1 (stereo unspecified),inhibition,stronger effect = higher value,3.9% (inactive)
same,inhibition,[1],18.8%
COc1ccc(C2c3cccn3-c3ccccc3CN2C(=O)CCC(=O)NC2CCCCC2)cc1 (stereo unspecified),inhibition,,inactive
O=[N+]([O-])c1ccc(N2CCC(c3ncc[nH]3)CC2)c2ccncc12,inhibition,stronger effect = higher value,88.1% (active)
same,inhibition,[1],64.1%
Cc1cccc(NC(=O)CN2CC(c3ccccc3)CC2=O)c1 (stereo unspecified),inhibition,stronger effect = higher value,10.4% (inactive)
same,inhibition,[1],2.3%
CC(=O)N1N=C2C3CCN(CC3)[C@@H]2[C@@H]1c1cccc2ccccc12,outcome,,inactive
same,inhibition,[1],4.2%
Cc1ccc2c(C3CCNCC3)c[nH]c2c1,inhibition,,inactive
Cc1cccc(OCC(=O)N2CCN(Cc3nnsc3Cl)CC2)c1C,inhibition,stronger effect = higher value,35.2% (inactive)
same,inhibition,[1],20.5%
